Assay [1] addresses CDK3/Cyclin E (Homo sapiens) (UniProt P24864+Q00526). The settings on record: at 1 µM.
The target of assay [2] is Cyclin-dependent kinase 4 (Homo sapiens) (UniProt P11802). The settings on record: at 0.1 µM.
For assay [3] the target is unchanged. To be noted: at 1 µM.
Assay [4] addresses Cyclin-dependent kinase 5 (Homo sapiens) (UniProt Q00535). To be noted: at 0.1 µM.
Assay [5] has the same target. The settings on record: at 1 µM.
Assay [6] has as its target Cyclin-dependent kinase 6 (Homo sapiens) (UniProt Q00534). To be noted: at 0.1 µM.
Assay [7] has the same target. To be noted: at 1 µM.
The target of assay [8] is Dual specificity protein kinase CLK2 (Homo sapiens) (UniProt P49760). To be noted: at 0.1 µM.
Dual specificity protein kinase CLK2 (Homo sapiens), sequence (P49760 whole entry, looked up): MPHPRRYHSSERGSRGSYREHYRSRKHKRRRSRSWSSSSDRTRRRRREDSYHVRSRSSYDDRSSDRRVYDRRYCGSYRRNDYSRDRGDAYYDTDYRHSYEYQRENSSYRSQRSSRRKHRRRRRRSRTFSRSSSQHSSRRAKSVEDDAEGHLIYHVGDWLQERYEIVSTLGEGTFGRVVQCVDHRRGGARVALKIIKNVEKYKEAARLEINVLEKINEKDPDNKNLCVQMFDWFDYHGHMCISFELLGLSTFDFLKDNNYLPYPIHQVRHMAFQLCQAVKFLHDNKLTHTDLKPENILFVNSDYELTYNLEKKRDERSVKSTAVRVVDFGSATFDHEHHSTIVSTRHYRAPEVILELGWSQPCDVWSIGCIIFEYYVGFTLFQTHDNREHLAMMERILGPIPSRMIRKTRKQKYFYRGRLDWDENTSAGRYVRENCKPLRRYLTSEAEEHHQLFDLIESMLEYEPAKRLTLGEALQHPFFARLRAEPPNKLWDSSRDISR
Assay [9] has the same target. To be noted: at 1 µM.
For assay [10], the target named is Dual specificity protein kinase CLK3 (Homo sapiens) (UniProt P49761). To be noted: at 0.1 µM.
Dual specificity protein kinase CLK3 (Homo sapiens), sequence (P49761 whole entry, looked up): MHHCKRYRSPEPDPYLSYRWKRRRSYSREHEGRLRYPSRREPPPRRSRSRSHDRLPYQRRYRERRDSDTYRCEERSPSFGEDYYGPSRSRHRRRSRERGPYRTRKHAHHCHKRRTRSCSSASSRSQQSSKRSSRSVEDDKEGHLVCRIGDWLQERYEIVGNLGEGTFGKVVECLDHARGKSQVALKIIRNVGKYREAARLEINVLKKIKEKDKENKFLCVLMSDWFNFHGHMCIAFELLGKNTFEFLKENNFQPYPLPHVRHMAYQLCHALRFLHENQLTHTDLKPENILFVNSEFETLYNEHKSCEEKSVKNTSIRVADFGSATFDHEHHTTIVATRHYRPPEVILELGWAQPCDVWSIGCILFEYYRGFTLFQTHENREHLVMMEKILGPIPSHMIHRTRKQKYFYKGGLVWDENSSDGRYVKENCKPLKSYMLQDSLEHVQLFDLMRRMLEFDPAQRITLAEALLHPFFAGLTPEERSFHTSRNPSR
For assay [11] the target is unchanged. To be noted: at 1 µM.
Assay [12] addresses Dual specificity tyrosine-phosphorylation-regulated kinase 1A (Homo sapiens) (UniProt Q13627). To be noted: at 0.1 µM.
Assay [13] shares this target. To be noted: at 1 µM.
Assay [14] concerns the target Dual specificity tyrosine-phosphorylation-regulated kinase 1B (Homo sapiens) (UniProt Q9Y463). The settings on record: at 0.1 µM.
For assay [15] the target is unchanged. The settings on record: at 1 µM.
The target of assay [16] is T1, Dual specificity tyrosine-phosphorylation-regulated kinase 2 (Homo sapiens) (UniProt Q92630).
T1 sequence (whole entry): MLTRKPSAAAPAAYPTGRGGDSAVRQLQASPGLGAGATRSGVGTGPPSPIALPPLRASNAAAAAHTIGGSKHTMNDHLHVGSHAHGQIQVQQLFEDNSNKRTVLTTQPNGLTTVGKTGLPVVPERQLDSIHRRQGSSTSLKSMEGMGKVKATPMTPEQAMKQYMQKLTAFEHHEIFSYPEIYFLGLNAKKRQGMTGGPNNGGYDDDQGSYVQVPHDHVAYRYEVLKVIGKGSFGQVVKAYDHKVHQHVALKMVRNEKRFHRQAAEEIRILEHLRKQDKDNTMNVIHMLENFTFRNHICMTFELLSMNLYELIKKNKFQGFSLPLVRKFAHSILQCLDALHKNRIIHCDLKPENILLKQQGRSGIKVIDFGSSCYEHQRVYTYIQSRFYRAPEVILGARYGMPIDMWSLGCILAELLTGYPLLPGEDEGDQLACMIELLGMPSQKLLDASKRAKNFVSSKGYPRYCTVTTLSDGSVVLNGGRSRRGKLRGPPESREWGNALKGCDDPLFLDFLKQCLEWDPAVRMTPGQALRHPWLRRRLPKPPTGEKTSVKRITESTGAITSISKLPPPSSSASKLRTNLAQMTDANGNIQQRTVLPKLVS
The settings on record: at 0.1 µM.

Assay [17] deals with T1, Dual specificity tyrosine-phosphorylation-regulated kinase 2 (Homo sapiens). To be noted: at 1 µM.
In assay [18] the target is Glycogen synthase kinase-3 alpha (Homo sapiens) (UniProt P49840). The settings on record: at 0.1 µM.
Glycogen synthase kinase-3 alpha (Homo sapiens), sequence (P49840 2-483 limits assumed): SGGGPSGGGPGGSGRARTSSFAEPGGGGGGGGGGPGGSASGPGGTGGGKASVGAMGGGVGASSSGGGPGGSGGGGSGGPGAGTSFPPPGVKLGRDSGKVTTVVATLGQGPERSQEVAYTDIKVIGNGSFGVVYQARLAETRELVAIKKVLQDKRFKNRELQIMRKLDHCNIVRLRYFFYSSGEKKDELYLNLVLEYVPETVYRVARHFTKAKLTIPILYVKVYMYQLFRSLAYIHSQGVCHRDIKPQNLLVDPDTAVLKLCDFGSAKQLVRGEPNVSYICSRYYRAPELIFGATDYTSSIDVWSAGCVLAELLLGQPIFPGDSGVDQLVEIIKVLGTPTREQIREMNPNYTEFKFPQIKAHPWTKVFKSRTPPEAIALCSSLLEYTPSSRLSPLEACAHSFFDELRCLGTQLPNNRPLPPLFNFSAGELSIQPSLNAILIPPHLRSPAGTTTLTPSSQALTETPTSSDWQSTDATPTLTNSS
For assay [19] the target is unchanged. The settings on record: at 1 µM.
Assay [20] concerns the target Glycogen synthase kinase-3 beta (Homo sapiens) (UniProt P49841). The settings on record: at 0.1 µM.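 Also: values are mean percent inhibition of GSK3B activity, from the GSK Published Kinase Inhibitor Set (PKIS) screening dataset.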

For orientation: inhibition means the change of the read-out against control, counted positive when it falls.

Cyclin-dependent kinase 6 (Homo sapiens), sequence (Q00534 whole entry): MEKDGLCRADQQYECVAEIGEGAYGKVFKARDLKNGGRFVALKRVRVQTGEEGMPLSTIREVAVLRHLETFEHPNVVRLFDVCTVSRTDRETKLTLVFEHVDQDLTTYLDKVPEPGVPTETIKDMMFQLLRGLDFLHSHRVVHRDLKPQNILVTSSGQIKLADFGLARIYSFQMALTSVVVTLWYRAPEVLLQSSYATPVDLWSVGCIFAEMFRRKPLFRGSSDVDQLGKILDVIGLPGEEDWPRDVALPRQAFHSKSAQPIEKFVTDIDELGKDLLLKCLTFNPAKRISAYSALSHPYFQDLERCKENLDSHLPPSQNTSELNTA
Dual specificity tyrosine-phosphorylation-regulated kinase 1B (Homo sapiens), sequence (Q9Y463 whole entry, looked up): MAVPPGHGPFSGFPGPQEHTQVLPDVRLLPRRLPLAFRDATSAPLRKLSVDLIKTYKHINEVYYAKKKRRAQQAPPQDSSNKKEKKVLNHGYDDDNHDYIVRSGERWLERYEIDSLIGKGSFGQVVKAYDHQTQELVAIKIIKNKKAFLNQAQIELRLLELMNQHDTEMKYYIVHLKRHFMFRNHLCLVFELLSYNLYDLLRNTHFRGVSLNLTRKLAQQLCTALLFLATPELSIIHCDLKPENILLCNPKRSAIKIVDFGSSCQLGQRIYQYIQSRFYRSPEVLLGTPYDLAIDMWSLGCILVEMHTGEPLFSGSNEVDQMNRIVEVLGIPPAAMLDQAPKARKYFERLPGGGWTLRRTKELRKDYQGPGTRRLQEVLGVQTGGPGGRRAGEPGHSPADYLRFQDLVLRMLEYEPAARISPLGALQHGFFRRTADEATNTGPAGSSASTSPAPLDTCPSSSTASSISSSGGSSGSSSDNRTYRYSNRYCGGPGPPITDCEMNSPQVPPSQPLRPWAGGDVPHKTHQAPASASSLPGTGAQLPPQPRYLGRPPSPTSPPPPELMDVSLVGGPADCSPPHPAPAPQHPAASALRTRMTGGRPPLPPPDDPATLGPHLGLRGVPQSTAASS
Cyclin-dependent kinase 4 (Homo sapiens), sequence (P11802 whole entry): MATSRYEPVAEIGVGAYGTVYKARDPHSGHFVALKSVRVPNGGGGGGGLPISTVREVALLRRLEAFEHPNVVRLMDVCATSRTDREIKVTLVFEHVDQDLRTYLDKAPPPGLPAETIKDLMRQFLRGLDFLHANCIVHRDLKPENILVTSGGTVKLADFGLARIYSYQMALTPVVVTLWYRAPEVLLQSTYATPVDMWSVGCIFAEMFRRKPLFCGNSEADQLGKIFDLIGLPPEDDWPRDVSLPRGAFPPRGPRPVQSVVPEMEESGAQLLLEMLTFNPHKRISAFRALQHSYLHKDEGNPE
Cyclin-dependent kinase 5 (Homo sapiens), sequence (Q00535 whole entry, looked up): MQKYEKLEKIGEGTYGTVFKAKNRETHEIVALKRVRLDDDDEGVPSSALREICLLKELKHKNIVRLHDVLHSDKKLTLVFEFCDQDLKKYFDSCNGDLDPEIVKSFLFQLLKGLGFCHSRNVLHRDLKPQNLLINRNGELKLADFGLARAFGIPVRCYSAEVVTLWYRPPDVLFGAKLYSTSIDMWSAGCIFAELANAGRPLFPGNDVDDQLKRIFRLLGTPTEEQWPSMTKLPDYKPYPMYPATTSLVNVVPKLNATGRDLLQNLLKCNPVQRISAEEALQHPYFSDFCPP
Glycogen synthase kinase-3 beta (Homo sapiens), sequence (P49841 whole entry, looked up): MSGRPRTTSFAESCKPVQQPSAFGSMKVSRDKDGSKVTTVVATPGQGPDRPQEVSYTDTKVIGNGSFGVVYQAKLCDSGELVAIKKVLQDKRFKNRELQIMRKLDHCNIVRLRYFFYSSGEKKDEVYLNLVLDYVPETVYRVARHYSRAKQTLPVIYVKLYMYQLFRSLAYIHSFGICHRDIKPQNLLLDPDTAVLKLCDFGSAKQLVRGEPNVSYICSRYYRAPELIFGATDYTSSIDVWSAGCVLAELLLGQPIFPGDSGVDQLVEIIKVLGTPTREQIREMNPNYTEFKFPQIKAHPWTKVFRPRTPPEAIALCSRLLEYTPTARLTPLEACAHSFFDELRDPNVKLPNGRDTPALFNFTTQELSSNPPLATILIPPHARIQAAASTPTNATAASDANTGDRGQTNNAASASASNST
CDK3/Cyclin E (Homo sapiens), sequence (P24864 whole entry, looked up): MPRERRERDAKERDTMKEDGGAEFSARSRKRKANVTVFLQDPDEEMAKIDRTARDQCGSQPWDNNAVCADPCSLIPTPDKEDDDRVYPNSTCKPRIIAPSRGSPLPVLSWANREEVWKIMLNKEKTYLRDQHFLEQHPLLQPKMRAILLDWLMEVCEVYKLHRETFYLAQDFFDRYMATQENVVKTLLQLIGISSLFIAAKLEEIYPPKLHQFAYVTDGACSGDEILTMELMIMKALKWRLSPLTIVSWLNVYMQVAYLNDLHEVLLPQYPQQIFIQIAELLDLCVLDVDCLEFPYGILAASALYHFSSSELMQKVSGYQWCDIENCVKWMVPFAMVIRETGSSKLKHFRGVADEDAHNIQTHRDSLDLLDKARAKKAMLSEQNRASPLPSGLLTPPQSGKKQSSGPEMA
CDK3/Cyclin E (Homo sapiens), sequence (Q00526 whole entry, looked up): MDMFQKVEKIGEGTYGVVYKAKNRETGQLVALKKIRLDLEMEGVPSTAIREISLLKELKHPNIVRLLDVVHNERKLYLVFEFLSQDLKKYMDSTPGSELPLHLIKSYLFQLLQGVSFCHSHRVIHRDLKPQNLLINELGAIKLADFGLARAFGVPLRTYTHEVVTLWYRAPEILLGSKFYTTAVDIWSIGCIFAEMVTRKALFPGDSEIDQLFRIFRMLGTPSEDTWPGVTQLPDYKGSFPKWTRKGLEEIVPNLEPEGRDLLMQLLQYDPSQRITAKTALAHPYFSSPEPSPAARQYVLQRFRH

For `CCN(CC)Cc1ccc(Nc2nccc(-c3cnn4ncccc34)n2)cc1`, the inhibition in assay [1] was determined as 78.8%; in [2], 53.8%; in assay [3] it was 69.8%; in [4], 32.1%; in [5] it was 66.8%; in assay [6], 25.9%. The inhibition in [7] is 62.1%; in assay [8], 50.1%; in [9] it was 91.7%; in assay [10] it was -2.57%; in assay [11] it was 5.2%; in [12] it was 40%. The inhibition in [13] worked out at 88%; in assay [14], 43.6%; in assay [15], 69.2%; in assay [16] it was 5.06%; in [17] it was 25.7%; in assay [18], 24.4%. The results for the inhibition in assay [19] and in assay [20] were 65.8% and 18%, respectively.
With `O=C1Nc2ccc(I)cc2C1=Cc1cc(Br)c(O)c(Br)c1`, the inhibition in [1] is -2.28%; in assay [2] it was 4.82%; in assay [3], 6.47%; in assay [4], 0.5%; in assay [5], 0.26%; in [6] it was -0.1%. Also, the inhibition is 0.92% in [7]; 1.63% in [8]; 4.77% in [9]; -0.91% in assay [10]; -0.23% in [11]; 1.95% in assay [12]. Besides, the inhibition in assay [13] was 4.99%; in [14], -0.26%; in assay [15] it was 3.56%; in [16] it was 4.72%; in assay [17], 8.06%; in assay [18] it was 0.99%. The inhibition in [19] came to 5.19%; in assay [20], 0.29%.
With `Fc1ccc(-c2ncn(C3CCNCC3)c2-c2ccnc(Oc3ccc4c(c3)OCO4)n2)cc1`, the inhibition in assay [1] was -0.86%; in [2], 1.48%; in assay [3], 3.63%; in [4] it was 0.16%; in assay [5], 1.51%; in [6], 1.03%. Further, the inhibition in assay [7] was 2.27%; in assay [8], 0.55%; in assay [9], 0.01%; in assay [10] it was 0.88%; in [11], -2.27%; in assay [12] it was 3.17%. The inhibition is 4.78% in assay [13]; -1.37% in [14]; 0.33% in assay [15]; 3.24% in [16]; 3.38% in assay [17]; 2.07% in assay [18]. The inhibition in assay [19] stood at 5.18%; in assay [20], 2.71%.
With `c1ccc(Oc2ccc(Nc3ncc(-c4ccccc4)o3)cc2)cc1`, the inhibition in assay [1] is -2.54%; in assay [2] it was 1.05%; in [3], 1.2%; in [4] it was 0.52%; in assay [5], 1.6%; in [6], 1.34%. Moreover, the inhibition in assay [7] is 3.56%; in assay [8], -0.16%; in assay [9], -0.28%; in [10] it was 0.6%; in assay [11], 1.59%; in assay [12], 2.14%. The inhibition came to 5.29% in assay [13]; 1.51% in assay [14]; 2.84% in [15]; 0.4% in [16]; 0.21% in assay [17]; 2% in assay [18]. Further, the results for the inhibition in assay [19] and in assay [20] were 5.53% and 1.83%, respectively.
As for `Nc1nccc(-c2c(-c3ccc(F)cc3)ncn2C2CCC(O)CC2)n1` (stereo not given), the inhibition in assay [1] was -0.81%; in assay [2], 0.24%; in assay [3], 1.17%; in [4], 0.55%; in assay [5], 1.98%; in assay [6], 1.41%. For the same compound, the inhibition in assay [7] was found to be 1.1%; in [8], 1.54%; in assay [9], 0.55%; in assay [10] it was 1.02%; in assay [11], 3.28%; in assay [12], 2.86%. Moreover, the inhibition was 5.97% in [13]; 3.71% in assay [14]; 5.6% in assay [15]; -1.97% in [16]; -2.78% in [17]; 0.95% in assay [18]. Besides, the inhibition in assay [19] was 5.67%; in assay [20] it was 1.63%.
For `C/C(Nc1ccc(S(N)(=O)=O)cc1)=C1/C(=O)Nc2ccccc21`, the inhibition came out at 50.1% in [1]; 3.5% in [2]; 32% in [3]; 8.67% in assay [4]; 44.7% in assay [5]; 37% in assay [6]. Besides, the inhibition in [7] is 74.7%; in assay [8], 0.33%; in [9] it was 2.45%; in [10] it was -0.03%; in assay [11], 1.28%; in assay [12] it was 3.02%. The inhibition was 11.5% in [13]; 2.13% in [14]; 12.7% in [15]; -1.67% in [16]; 3.79% in assay [17]; 1.25% in [18]. Also, the inhibition came to 7.04% in [19] and 1.17% in assay [20].
For the compound `COc1cc(Nc2ncc3c(C)nc(-c4cccc(Oc5ccccc5)c4)n3n2)cc(OC)c1OC`, the inhibition was found to be 3.12% in assay [1]; 0.68% in assay [2]; 1.99% in assay [3]; 0.07% in [4]; 1.06% in [5]; 2.92% in [6]. Besides, the inhibition in [7] was 3.25%; in assay [8], 0.86%; in assay [9], 3.28%; in assay [10], 0.71%; in assay [11], 2.37%; in assay [12] it was 0.25%. Also, the inhibition stood at 5.84% in assay [13]; 0.92% in assay [14]; 2.74% in assay [15]; 2.11% in assay [16]; 1.95% in assay [17]; 0.37% in assay [18]. The inhibition in assay [19] is 0.14%; in [20], -0.59%.
